An excerpt weighted towards active compounds, which were near 4.3% of everything screened.
NALP1 yeast inh: NALP1 inflammasome inhibitors in reconstituted yeast, colorimetric, S. cerevisiae, triplicate retest; S. cerevisiae NALP1/ASC/caspase-1 growth, X-gal OD620, 72 h; inhibition, % at 10 µM; 280,000 compounds, 0.61% hits; in the data active = inhibition mostly above about 24%, no sharp cut-off; inactive = mostly below about 32%
UBC13 inh: UBC13 polyubiquitin chain formation inhibitors, primary screen, biochemical, TR-FRET, uHTS; Ubiquitin-conjugating enzyme E2 N (Homo sapiens), P61088; inhibition, % at 20 µM; 330,000 compounds, 0.47% hits; AID 485273, 2010; in the data active = inhibition above about 45%, passing the limit was not always enough; inconclusive = no clear call, values can overlap the other calls
Target sequence (P61088 whole entry, looked up): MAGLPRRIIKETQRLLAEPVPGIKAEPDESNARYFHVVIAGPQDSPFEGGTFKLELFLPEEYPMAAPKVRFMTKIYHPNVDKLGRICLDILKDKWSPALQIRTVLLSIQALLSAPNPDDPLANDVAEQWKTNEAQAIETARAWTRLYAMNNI
NR3A LBD binder: binders of NR3A ligand-binding domain, primary screen, biophysical, differential scanning fluorimetry, uHTS; Tm shift relative to glycine control, % at 25 µM; NR3A LBD differential scanning fluorimetry, Tm shift; 0% = protein alone, 100% = glycine-bound protein; 340,000 compounds, 2.5% hits;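 active = melting temperature shift of at least 10% of the positive control shift, at one fixed dose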
Yeast superoxide: reduction of superoxide in aged yeast, primary screen, HTS; S. cerevisiae aged cells, superoxide DHE fluorescence; active compounds read low; superoxide response (% of plate mean), % at 10 µM; 330,000 compounds, 0.18% hits; AID 2690, 2010;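 active = superoxide response under a set limit, about three screen SD below normal, cut at about 65% in these data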;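 note: yeast aged for seven days with compound at 30 °C before DHE staining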
dFosB act: activators of delta FosB homodimer, primary screen, biochemical, fluorescence polarization, TAMRA-CDK5 oligo, single point | activation, % at 25 µM | 340,000 compounds, 0.99% hits | AID 493131, 2011 | purified delta FosB; percent of positive-control signal above neutral wells;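 active = mean activation above about 17%, with every replicate also reaching it, limit read from the data, passing the limit was not always enough; inconclusive = only one of the two conditions met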
Hits are given with their value; – = inactive; ? = inconclusive; · = no result given.

SMILES	NALP1 yeast inh	UBC13 inh	NR3A LBD binder	Yeast superoxide	dFosB act
CN(C)C(CNC(=O)c1ccc(C2SCCS2)cc1)c1ccccc1 (stereo unspecified)	–	–	–	–	–
COc1cc(-c2cc(=O)c3c(O)cc(O)cc3o2)ccc1O	–	–	–	–	·
CC(=O)C1=C(NC(=O)c2ccc(C(F)(F)F)cc2)C[C@@H]2[C@H]1C2(C)C	·	–	–	–	–
Oc1ccc(C=NN=C2c3ccccc3-c3ccccc32)c(O)c1	·	·	23.1	·	–
CCCn1c(Nc2nc3ccccc3n2C)nc2ccccc21	30	–	–	–	–
O=C(Nc1ccc2oc(=O)ccc2c1)c1cc2ccccc2o1	–	–	–	–	–
COc1ccc(C(=O)NNC(=O)C2CCCN(C3CC(=O)N(c4ccccc4)C3=O)C2)cc1 (stereo unspecified)	·	–	–	–	–
Cc1ccc(NC(=S)NCc2ccc(Cl)cc2)c(OC(F)F)c1	–	–	–	–	–
Oc1csc(Cc2nc(-c3ccc(Br)cc3)cs2)n1	–	–	–	–	–
CCOC(=O)N1CCN(C(=O)CSc2nnc(-c3cccc(OC)c3)o2)CC1	–	–	–	–	–
Cc1cc2cc(CN(CC3CCCO3)C(=S)NCc3ccco3)c(=O)[nH]c2cc1C (stereo unspecified)	–	–	13.1	–	–
COc1cccc(-c2ccc(NC(=O)C3CCCN(CCCn4cccn4)C3)cc2)c1 (stereo unspecified)	–	–	10.3	–	–
COc1ccc(S(=O)(=O)Nc2cccc3c2O[C@H](CN(C)C(=O)NC(C)C)[C@@H](C)CN([C@H](C)CO)C3=O)cc1	·	–	16	–	–
CC1(C)CCC(=O)c2ccccc21	·	·	–	·	–
CCCCOP(=O)(c1ccc(N(C)C)cc1)C(Nc1ccccc1)c1ccccc1 (stereo unspecified)	–	–	13	–	–
CCOC(=O)N1CCN(C(=O)c2ccc3c(c2)sc2nc(-c4ccc(OC)cc4)cn23)CC1	–	–	–	–	–
CC(=O)c1cccc(NC(=O)CSc2ncc(C(=O)Nc3ccccc3)c(=O)n2C)c1	·	73	–	–	–
O=C(COc1cccc2cccnc12)N/N=C/c1ccc(O)cc1	–	–	–	–	19
C[C@H](NC(=O)COc1ccc(Cl)cc1)C(=O)N1CCC2(CC1)NCCc1[nH]cnc12	–	–	–	–	–
CC(C)Nc1nc(-c2ccncc2)nc(-c2ccc(Cl)cc2)c1C#N	–	–	10	–	–
CCc1oc2ccccc2c1C(=O)CCN1CCCCC1	49.6	–	–	–	–
COCC(C)NC(=O)c1cc2c(ccc3ccccc32)oc1=O (stereo unspecified)	–	–	–	–	–
CNCC(=O)Nc1c(C)n[nH]c1C	·	–	14	–	–
O=C(CCc1ccccc1)Nc1cc(NC(=O)CCc2ccccc2)cc(C(=O)O)c1	–	–	17.0	–	–
NC(=S)N/N=C1\c2ccccc2-c2c(C(=O)O)cccc21	–	–	–	–	–
SMILES	NALP1 yeast inh	UBC13 inh	NR3A LBD binder	Yeast superoxide	dFosB act
CN(CCO)c1ccc(-c2n[nH]c(=O)c3ccccc23)cc1[N+](=O)[O-]	–	–	–	–	–
CCOC(=O)c1ccc(Nc2nc(C)cc(C)n2)cc1	–	·	–	–	–
COc1ccc(-c2nc(SCC(=O)Nc3cc(C)on3)n[nH]2)cc1	–	–	10	–	–
c1ccc(Cn2c(-c3ccccc3)nc3nc4ccccc4nc32)cc1	–	–	18	–	–
N/C(=N\OC(=O)c1ccccc1F)c1cccc([N+](=O)[O-])c1	–	–	–	–	–
Cc1[nH]n(-c2ccccc2)c(=O)c1C(c1cccc([N+](=O)[O-])c1)c1c(C)[nH]n(-c2ccccc2)c1=O	–	–	–	–	–
Nc1nc(-c2ccc(Oc3ccccc3)cc2)cs1	98.5	–	–	–	–
CC(=O)N1CCOc2ccc(S(=O)(=O)NC[C@H]3O[C@@H](n4cnc5c(N)ncnc54)[C@H](O)[C@@H]3O)cc21	·	·	–	–	–
CCCCNC(=S)N/N=C/c1ccccc1F	–	–	–	–	–

Compound activity as filed in PubChem.
